{"source": "the supplement of paper PMC8728848", "binders": {"B1": {"name": "MIC1 (Toxoplasma gondii), O00834 (protein)", "chain": "VGPEAYGEASHSHSPASGRYIQQMLDQRCQEIAAELCQSGLRKMCVPSSRIVARNAVGITHQNTLQWRCFDTASLLESNQENNGVNCVDDCGHTIPCPGGVHRQNSNHATRHEILSKLVEEGVQRFCSPYQASANKYCNDKFPGTIARRSKGFGNNVEVAWRCYEKASLLYSVYAECASNCGTTWYCPGGRRGTSTELDKRHYTEEEGIRQAIGSVDSPCSEVEVCLPKDENPPLCLDESGQISRT"}, "B2": {"name": "FaeGab (Escherichia coli) (protein)", "chain": "WMTGDFNGSVDIGGSITADDYRQKWEWKVGTGLNGFGNVLNDLTNGGTKLTITVTGNKPILLGRTKEAFATPVSGGVDGIPQIAFTDYEGASVKLRNTDGETNKGLAYFVLPMKNAEGTKVGSVKVNASYAGVFGKGGVTSADGELFSLFADGLRAIFYGGLTTTVSGAALTSGSAAAARTELFGSLSRNDILGQIQRVNANITSLVDVAGSYREDMEYTDGTVVSAAYALGIANGQTIEATFNQAVTTSTQWSAPLNVAITYY"}}, "test_in_all_cases": "glycan array binding signal (z-score within array); higher = stronger binding", "settings_in_all_cases": "glycan notation: IUPAC condensed, linker removed", "key": {"[1]": {"biological_target": "Fuc(a1-2)Gal(b1-4)[Fuc(a1-3)]GlcNAc(b1-3)Gal(b1-4)Glc", "method_in_brief": "(§1)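 The binding signal is a Z-score computed within each array. Data were drawn from 3228 arrays in the Consortium for Functional Glycomics database, restricted to those with a known protein sequence. Scores were averaged over arrays of the same protein sequence at different concentrations or buffers, and over linkers, and negative values can be taken as non-binding.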"}, "[2]": {"biological_target": "Fuc(a1-2)[Gal(a1-3)]Gal(b1-4)GlcNAc(b1-3)Gal(b1-4)Glc", "method_in_brief": "as §1"}, "[3]": {"biological_target": "Fuc(a1-3)[Gal3S(b1-4)]Glc", "method_in_brief": "as §1"}, "[4]": {"biological_target": "Fuc(a1-6)GlcNAc", "method_in_brief": "as §1"}, "[5]": {"biological_target": "Gal(b1-4)GlcNAc(b1-3)[Gal(b1-4)GlcNAc(b1-6)]Gal(b1-4)GlcNAc(b1-3)[Gal(b1-4)GlcNAc(b1-6)]Gal(b1-4)GlcNAc(b1-3)[Gal(b1-4)GlcNAc(b1-6)]Gal(b1-4)GlcNAc(b1-3)[Gal(b1-4)GlcNAc(b1-6)]Gal(b1-4)GlcNAc(b1-3)Gal(b1-4)Glc", "method_in_brief": "as §1"}, "[6]": {"biological_target": "Glc(b1-3)Glc(b1-3)Glc(b1-3)Glc(b1-3)Glc(b1-3)Glc(b1-3)Glc", "method_in_brief": "as §1"}, "[7]": {"biological_target": "Glc(b1-4)Glc", "method_in_brief": "as §1"}, "[8]": {"biological_target": "Glc(b1-4)Glc(b1-4)Glc(b1-4)Glc(b1-4)Glc(b1-4)Glc(b1-4)Glc(b1-4)Glc(b1-4)Glc", "method_in_brief": "as §1"}, "[9]": {"biological_target": "Glc(b1-4)Glc(b1-4)Glc(b1-4)Glc(b1-4)Glc(b1-4)Glc(b1-4)Glc(b1-4)Glc(b1-4)Glc(b1-4)Glc", "method_in_brief": "as §1"}, "[10]": {"biological_target": "GlcNAc(a1-4)Gal(b1-3)[Fuc(a1-2)]Gal", "method_in_brief": "as §1"}, "[11]": {"biological_target": "Kdn(a2-3)[GalNAc(b1-4)]Gal(b1-3)GlcNAc", "method_in_brief": "as §1"}, "[12]": {"biological_target": "Man(a1-6)Man", "method_in_brief": "as §1"}, "[13]": {"biological_target": "Neu5Ac(a2-3)Gal(b1-4)GlcNAc(b1-2)Man(a1-3)[Neu5Ac(a2-3)Gal(b1-4)GlcNAc(b1-2)Man(a1-6)]Man(b1-4)GlcNAc(b1-4)[Fuc(a1-6)]GlcNAc", "method_in_brief": "as §1"}, "[14]": {"biological_target": "Neu5Ac(a2-3)Gal(b1-4)GlcNAc6S(b1-3)Gal6S(b1-3)GlcNAc6S", "method_in_brief": "as §1"}, "[15]": {"biological_target": "Neu5Ac(a2-3)Gal(b1-4)[Fuc(a1-3)]GlcNAc(b1-3)Gal(b1-4)Glc", "method_in_brief": "as §1"}, "[16]": {"biological_target": "Neu5Ac(a2-3)Gal6S(b1-4)[Fuc(a1-3)]GlcNAc6S(b1-3)Gal(b1-4)Glc", "method_in_brief": "as §1"}, "[17]": {"biological_target": "Neu5Ac(a2-3)[GalNAc(b1-4)]Gal(b1-3)GalNAc(b1-4)[Neu5Ac(a2-3)]Gal(b1-4)Glc", "method_in_brief": "as §1"}, "[18]": {"biological_target": "Neu5Ac(a2-3)[GalNAc(b1-4)]Gal(b1-4)Glc", "method_in_brief": "as §1"}, "[19]": {"biological_target": "Neu5Ac(a2-6)Gal(b1-4)Glc", "method_in_brief": "as §1"}, "[20]": {"biological_target": "Neu5Ac(a2-8)Neu5Ac(a2-3)Gal(b1-3)GalNAc(b1-4)[Neu5Ac(a2-8)Neu5Ac(a2-3)]Gal(b1-4)Glc", "method_in_brief": "as §1"}, "[21]": {"biological_target": "Neu5Gc(a2-3)Gal(b1-3)GlcNAc(b1-3)Gal(b1-4)Glc", "method_in_brief": "as §1"}, "[22]": {"biological_target": "Neu5Gc(a2-3)[GalNAc(b1-4)]Gal", "method_in_brief": "as §1"}, "[23]": {"biological_target": "Neu5Gc(a2-6)Gal(b1-3)GlcNAc(b1-3)Gal(b1-4)Glc", "method_in_brief": "as §1"}, "[24]": {"biological_target": "Neu5Gc(a2-6)Gal(b1-4)GlcNAc(b1-2)Man(a1-3)[Neu5Gc(a2-6)Gal(b1-4)GlcNAc(b1-2)Man(a1-6)]Man(b1-4)GlcNAc(b1-4)GlcNAc", "method_in_brief": "as §1"}, "[25]": {"biological_target": "Neu5Gc(a2-6)GalNAc", "method_in_brief": "as §1"}, "[26]": {"biological_target": "Xyl(a1-6)Glc(b1-4)[Xyl(a1-6)]Glc(b1-4)[Xyl(a1-6)]Glc(b1-4)Glc", "method_in_brief": "as §1"}, "[27]": {"biological_target": "Fuc(a1-2)Gal(b1-4)[Fuc(a1-3)]GlcNAc(b1-3)Gal(b1-4)[Fuc(a1-3)]GlcNAc(b1-3)Gal(b1-4)[Fuc(a1-3)]GlcNAc", "method_in_brief": "as §1"}, "[28]": {"biological_target": "Gal(a1-3)Gal", "method_in_brief": "as §1"}, "[29]": {"biological_target": "Gal(b1-3)GlcNAc(b1-3)Gal(b1-4)GlcNAc", "method_in_brief": "as §1"}, "[30]": {"biological_target": "Gal3S(b1-3)GlcNAc", "method_in_brief": "as §1"}, "[31]": {"biological_target": "Gal6S(b1-4)GlcNAc", "method_in_brief": "as §1"}, "[32]": {"biological_target": "Glc(a1-4)Glc", "method_in_brief": "as §1"}, "[33]": {"biological_target": "Glc(a1-6)Glc(a1-6)Glc", "method_in_brief": "as §1"}, "[34]": {"biological_target": "GlcNAc(b1-4)GlcNAc(b1-4)GlcNAc", "method_in_brief": "as §1"}, "[35]": {"biological_target": "Man(a1-2)Man(a1-2)Man(a1-6)[Man(a1-3)]Man", "method_in_brief": "as §1"}, "[36]": {"biological_target": "Neu5Ac(a2-3)Gal", "method_in_brief": "as §1"}, "[37]": {"biological_target": "Neu5Ac(a2-3)[Neu5Ac(a2-6)]GalNAc", "method_in_brief": "as §1"}, "[38]": {"biological_target": "Neu5Ac(a2-6)Gal(b1-4)GlcNAc(b1-3)Gal(b1-4)[Fuc(a1-3)]GlcNAc(b1-3)Gal(b1-4)[Fuc(a1-3)]GlcNAc", "method_in_brief": "as §1"}, "[39]": {"biological_target": "Neu5Ac(a2-8)Neu5Ac(a2-8)Neu5Ac(a2-8)Neu5Ac(a2-3)[GalNAc(b1-4)]Gal(b1-4)Glc", "method_in_brief": "as §1"}, "[40]": {"biological_target": "Neu5Ac(b2-6)Gal(b1-4)GlcNAc", "method_in_brief": "as §1"}, "[41]": {"biological_target": "Neu5Gc(a2-6)Gal(b1-4)GlcNAc", "method_in_brief": "as §1"}}, "note": "About 410 targets per protein were measured; listed, in parts, are those with the strongest signals and a random draw of the rest.", "data": [{"binder": "B1", "values": [{"measurement": "glycan array binding signal (z-score)", "setting": "[1]", "value": -0.296}, {"measurement": "glycan array binding signal (z-score)", "setting": "[2]", "value": -0.253}, {"measurement": "glycan array binding signal (z-score)", "setting": "[3]", "value": -0.041}, {"measurement": "glycan array binding signal (z-score)", "setting": "[4]", "value": -0.287}, {"measurement": "glycan array binding signal (z-score)", "setting": "[5]", "value": -0.287}, {"measurement": "glycan array binding signal (z-score)", "setting": "[6]", "value": -0.287}, {"measurement": "glycan array binding signal (z-score)", "setting": "[7]", "value": -0.287}, {"measurement": "glycan array binding signal (z-score)", "setting": "[8]", "value": -0.287}, {"measurement": "glycan array binding signal (z-score)", "setting": "[9]", "value": -0.287}, {"measurement": "glycan array binding signal (z-score)", "setting": "[10]", "value": -0.299}, {"measurement": "glycan array binding signal (z-score)", "setting": "[11]", "value": -0.274}, {"measurement": "glycan array binding signal (z-score)", "setting": "[12]", "value": -0.312}, {"measurement": "glycan array binding signal (z-score)", "setting": "[13]", "value": 2.46}, {"measurement": "glycan array binding signal (z-score)", "setting": "[14]", "value": 4.52}, {"measurement": "glycan array binding signal (z-score)", "setting": "[15]", "value": 0.087}, {"measurement": "glycan array binding signal (z-score)", "setting": "[16]", "value": 2.46}, {"measurement": "glycan array binding signal (z-score)", "setting": "[17]", "value": 1.29}, {"measurement": "glycan array binding signal (z-score)", "setting": "[18]", "value": 2.98}, {"measurement": "glycan array binding signal (z-score)", "setting": "[19]", "value": -0.342}, {"measurement": "glycan array binding signal (z-score)", "setting": "[20]", "value": -0.411}, {"measurement": "glycan array binding signal (z-score)", "setting": "[21]", "value": 2.33}, {"measurement": "glycan array binding signal (z-score)", "setting": "[22]", "value": 4.78}, {"measurement": "glycan array binding signal (z-score)", "setting": "[23]", "value": 2.08}, {"measurement": "glycan array binding signal (z-score)", "setting": "[24]", "value": 0.198}, {"measurement": "glycan array binding signal (z-score)", "setting": "[25]", "value": 4.8}, {"measurement": "glycan array binding signal (z-score)", "setting": "[26]", "value": -0.287}]}, {"binder": "B2", "values": [{"measurement": "glycan array binding signal (z-score)", "setting": "[27]", "value": -0.302}, {"measurement": "glycan array binding signal (z-score)", "setting": "[28]", "value": 0.089}, {"measurement": "glycan array binding signal (z-score)", "setting": "[29]", "value": -0.347}, {"measurement": "glycan array binding signal (z-score)", "setting": "[30]", "value": -0.012}, {"measurement": "glycan array binding signal (z-score)", "setting": "[31]", "value": -0.201}, {"measurement": "glycan array binding signal (z-score)", "setting": "[32]", "value": 8.87}, {"measurement": "glycan array binding signal (z-score)", "setting": "[33]", "value": 10.2}, {"measurement": "glycan array binding signal (z-score)", "setting": "[7]", "value": 4.4}, {"measurement": "glycan array binding signal (z-score)", "setting": "[34]", "value": 0.132}, {"measurement": "glycan array binding signal (z-score)", "setting": "[35]", "value": 1.91}, {"measurement": "glycan array binding signal (z-score)", "setting": "[36]", "value": -0.477}, {"measurement": "glycan array binding signal (z-score)", "setting": "[37]", "value": -0.489}, {"measurement": "glycan array binding signal (z-score)", "setting": "[38]", "value": -0.433}, {"measurement": "glycan array binding signal (z-score)", "setting": "[39]", "value": -0.352}, {"measurement": "glycan array binding signal (z-score)", "setting": "[40]", "value": -0.473}, {"measurement": "glycan array binding signal (z-score)", "setting": "[41]", "value": -0.5}]}]}
